{
  "source": "paper PMC7862700",
  "about": "“An all-to-all approach to the identification of sequence-specific readers for epigenetic DNA modifications on cytosine”",
  "experiment_in_all_cases": "DAPPL (digital affinity profiling via proximity ligation, sequencing); 10 mM Tris-HCl pH 7.5, 50 mM NaCl, 1 mM DTT, 4% glycerol, room temperature, 30 min; GST-TFs on glutathione beads, 16-mer random dsDNA library, 0.1% formaldehyde crosslink after washing; high values mean tight binding",
  "conditions_in_all_cases": "protein: recombinant; tags: N-terminal GST; dsDNA, one strand shown",
  "key": {"[1]": {"target": "T1, FLI1 (Homo sapiens, UniProt Q01543 1-452)", "T1 sequence": "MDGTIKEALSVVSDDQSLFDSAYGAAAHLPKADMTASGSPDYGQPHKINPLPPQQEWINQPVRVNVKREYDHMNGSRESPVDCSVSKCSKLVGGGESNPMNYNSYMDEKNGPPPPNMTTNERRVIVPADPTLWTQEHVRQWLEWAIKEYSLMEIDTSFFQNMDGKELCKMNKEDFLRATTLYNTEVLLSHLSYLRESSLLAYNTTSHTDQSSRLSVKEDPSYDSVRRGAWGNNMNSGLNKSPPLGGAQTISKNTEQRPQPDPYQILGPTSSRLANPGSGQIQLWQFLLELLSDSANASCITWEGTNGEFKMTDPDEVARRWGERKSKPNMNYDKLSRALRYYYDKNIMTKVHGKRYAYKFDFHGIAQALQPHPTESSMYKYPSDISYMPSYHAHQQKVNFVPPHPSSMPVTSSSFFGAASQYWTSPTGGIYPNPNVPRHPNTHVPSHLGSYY", "summary_of_the_method": "(§1)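 Human transcription factors carrying a GST fusion were produced in yeast, bound to glutathione beads, tagged with DNA barcodes and pooled together with a tag-only sample. Each pool was held with 200 nmole of a random double-stranded 16-mer DNA library in Tris/NaCl/DTT/glycerol buffer for 30 min at room temperature, then washed, crosslinked in 0.1% formaldehyde, proximity-ligated with BsaI/T4 ligase (1 h, 37 °C), PCR-amplified and sequenced on an Illumina NextSeq500. Binding signal is the read frequency of each hexamer for a given factor divided by its frequency in the tag-only sample.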"}, "[2]": {"target": "T2, ELK1 (Homo sapiens, UniProt P19419 1-428)", "T2 sequence": "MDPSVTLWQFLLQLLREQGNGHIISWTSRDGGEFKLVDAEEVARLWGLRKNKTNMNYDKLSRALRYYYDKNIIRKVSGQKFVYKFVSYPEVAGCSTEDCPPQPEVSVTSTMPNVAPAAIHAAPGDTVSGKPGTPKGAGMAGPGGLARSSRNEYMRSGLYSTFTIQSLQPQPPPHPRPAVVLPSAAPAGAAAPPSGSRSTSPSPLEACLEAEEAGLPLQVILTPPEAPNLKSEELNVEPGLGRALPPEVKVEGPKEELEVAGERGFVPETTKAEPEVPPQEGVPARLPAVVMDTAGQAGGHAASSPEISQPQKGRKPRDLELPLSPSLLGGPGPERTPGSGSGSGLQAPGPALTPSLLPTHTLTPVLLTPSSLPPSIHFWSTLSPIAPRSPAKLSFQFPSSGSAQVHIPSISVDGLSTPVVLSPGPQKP", "summary_of_the_method": "as §1"}, "[3]": {"target": "T3, GABPA (Homo sapiens, UniProt Q06546 1-454)", "T3 sequence": "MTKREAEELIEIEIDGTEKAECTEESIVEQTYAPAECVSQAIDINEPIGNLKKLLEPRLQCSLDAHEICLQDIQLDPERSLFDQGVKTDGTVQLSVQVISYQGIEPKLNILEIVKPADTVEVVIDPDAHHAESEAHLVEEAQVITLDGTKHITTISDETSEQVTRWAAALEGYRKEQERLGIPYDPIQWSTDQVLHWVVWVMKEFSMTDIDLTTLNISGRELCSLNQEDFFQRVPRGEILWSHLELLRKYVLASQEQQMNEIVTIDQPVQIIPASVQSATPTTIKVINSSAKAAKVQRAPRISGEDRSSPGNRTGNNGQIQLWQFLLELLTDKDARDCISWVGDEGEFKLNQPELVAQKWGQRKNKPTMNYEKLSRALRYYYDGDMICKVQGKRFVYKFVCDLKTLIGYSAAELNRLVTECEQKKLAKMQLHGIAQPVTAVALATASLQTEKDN", "summary_of_the_method": "as §1"}, "[4]": {"target": "T4, ERG (Homo sapiens, UniProt P11308 1-479)", "T4 sequence": "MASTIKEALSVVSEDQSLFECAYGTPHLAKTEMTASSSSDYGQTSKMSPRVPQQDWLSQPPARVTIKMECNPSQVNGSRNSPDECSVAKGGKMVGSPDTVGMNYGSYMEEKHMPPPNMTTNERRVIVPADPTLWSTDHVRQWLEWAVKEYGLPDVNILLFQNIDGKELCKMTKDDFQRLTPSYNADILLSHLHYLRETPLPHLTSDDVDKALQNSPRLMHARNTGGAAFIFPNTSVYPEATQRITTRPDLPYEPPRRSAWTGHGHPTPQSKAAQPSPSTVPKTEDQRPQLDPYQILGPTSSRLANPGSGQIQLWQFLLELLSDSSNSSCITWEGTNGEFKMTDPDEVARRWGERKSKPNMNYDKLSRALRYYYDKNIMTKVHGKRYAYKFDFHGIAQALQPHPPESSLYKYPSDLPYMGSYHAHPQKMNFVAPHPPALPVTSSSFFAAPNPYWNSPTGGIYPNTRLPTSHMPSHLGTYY", "summary_of_the_method": "as §1"}, "[5]": {"target": "ELF1 (Homo sapiens, UniProt P32519 1-619)", "sequence (P32519 whole entry)": "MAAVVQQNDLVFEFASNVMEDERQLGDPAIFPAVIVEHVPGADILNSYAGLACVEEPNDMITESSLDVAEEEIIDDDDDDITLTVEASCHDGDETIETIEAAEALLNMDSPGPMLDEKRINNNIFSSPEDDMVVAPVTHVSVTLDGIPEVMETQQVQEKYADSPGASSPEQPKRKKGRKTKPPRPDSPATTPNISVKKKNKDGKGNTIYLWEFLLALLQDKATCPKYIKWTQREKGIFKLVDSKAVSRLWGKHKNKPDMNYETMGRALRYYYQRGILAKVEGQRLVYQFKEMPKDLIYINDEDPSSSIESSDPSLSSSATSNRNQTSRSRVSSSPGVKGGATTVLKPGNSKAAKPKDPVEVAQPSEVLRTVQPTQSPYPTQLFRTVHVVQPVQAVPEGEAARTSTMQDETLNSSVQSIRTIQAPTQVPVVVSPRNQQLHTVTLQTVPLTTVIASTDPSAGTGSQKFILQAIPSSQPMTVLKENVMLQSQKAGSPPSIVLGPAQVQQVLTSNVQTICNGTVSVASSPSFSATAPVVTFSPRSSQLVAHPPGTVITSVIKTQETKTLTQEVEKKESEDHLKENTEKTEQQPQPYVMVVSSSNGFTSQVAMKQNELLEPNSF", "summary_of_the_method": "as §1"}, "[6]": {"target": "T5, EHF (Homo sapiens, UniProt Q9NZC4 1-300)", "T5 sequence": "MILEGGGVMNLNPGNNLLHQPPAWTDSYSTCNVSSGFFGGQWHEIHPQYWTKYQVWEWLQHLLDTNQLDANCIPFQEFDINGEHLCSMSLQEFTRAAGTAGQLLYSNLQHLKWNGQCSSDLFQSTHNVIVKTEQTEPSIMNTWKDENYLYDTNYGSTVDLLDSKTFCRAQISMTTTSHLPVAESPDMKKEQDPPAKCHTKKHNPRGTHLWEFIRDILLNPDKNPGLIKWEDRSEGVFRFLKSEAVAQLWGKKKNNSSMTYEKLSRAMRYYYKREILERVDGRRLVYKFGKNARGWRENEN", "summary_of_the_method": "as §1"}, "[7]": {"target": "SPI1 (Homo sapiens, UniProt P17947 1-270)", "summary_of_the_method": "as §1"}, "[8]": {"target": "SPIB (Homo sapiens, UniProt Q01892 1-262)", "sequence (Q01892 whole entry)": "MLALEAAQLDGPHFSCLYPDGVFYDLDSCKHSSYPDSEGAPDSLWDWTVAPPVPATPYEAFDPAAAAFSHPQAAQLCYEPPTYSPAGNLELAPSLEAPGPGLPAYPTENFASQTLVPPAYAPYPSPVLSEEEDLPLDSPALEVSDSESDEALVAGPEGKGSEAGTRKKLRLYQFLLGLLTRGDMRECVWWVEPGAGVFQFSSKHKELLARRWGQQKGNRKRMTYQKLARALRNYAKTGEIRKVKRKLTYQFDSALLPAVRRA", "summary_of_the_method": "as §1"}, "[9]": {"target": "T6, ELK3 (Homo sapiens, UniProt P41970 1-407)", "T6 sequence": "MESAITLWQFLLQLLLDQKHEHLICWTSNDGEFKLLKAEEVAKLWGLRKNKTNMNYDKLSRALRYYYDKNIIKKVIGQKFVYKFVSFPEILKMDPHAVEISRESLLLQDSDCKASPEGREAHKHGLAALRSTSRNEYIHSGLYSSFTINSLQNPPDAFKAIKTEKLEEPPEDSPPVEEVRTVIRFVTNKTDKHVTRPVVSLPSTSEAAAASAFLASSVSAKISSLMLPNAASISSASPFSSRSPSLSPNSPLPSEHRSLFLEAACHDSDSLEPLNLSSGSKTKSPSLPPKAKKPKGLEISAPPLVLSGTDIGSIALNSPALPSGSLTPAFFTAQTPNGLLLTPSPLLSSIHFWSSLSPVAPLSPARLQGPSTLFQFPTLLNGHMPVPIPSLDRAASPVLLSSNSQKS", "summary_of_the_method": "as §1"}, "[10]": {"target": "T7, FEV (Homo sapiens, UniProt Q99581 1-238)", "T7 sequence": "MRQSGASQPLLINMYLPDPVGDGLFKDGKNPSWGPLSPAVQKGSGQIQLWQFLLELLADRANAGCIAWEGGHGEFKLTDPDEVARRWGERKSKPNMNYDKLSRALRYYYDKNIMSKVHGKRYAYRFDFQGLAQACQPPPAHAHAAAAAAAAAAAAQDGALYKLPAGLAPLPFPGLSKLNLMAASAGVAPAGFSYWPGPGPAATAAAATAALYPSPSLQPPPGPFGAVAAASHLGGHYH", "summary_of_the_method": "as §1"}},
  "data": [
    {"sequence": "GTCTAC", "values": [
      {"measurement": "binding signal", "setting": "[1]", "value": "1.09 fold enrichment (6-mer frequency, TF over GST control)"},
      {"measurement": "binding signal", "setting": "[2]", "value": "1.08 fold enrichment (6-mer frequency, TF over GST control)"},
      {"measurement": "binding signal", "setting": "[3]", "value": "1.08 fold enrichment (6-mer frequency, TF over GST control)"},
      {"measurement": "binding signal", "setting": "[4]", "value": "1.05 fold enrichment (6-mer frequency, TF over GST control)"},
      {"measurement": "binding signal", "setting": "[5]", "value": "1.05 fold enrichment (6-mer frequency, TF over GST control)"},
      {"measurement": "binding signal", "setting": "[6]", "value": "1.16 fold enrichment (6-mer frequency, TF over GST control)"},
      {"measurement": "binding signal", "setting": "[7]", "value": "1.12 fold enrichment (6-mer frequency, TF over GST control)"},
      {"measurement": "binding signal", "setting": "[8]", "value": "1.03 fold enrichment (6-mer frequency, TF over GST control)"},
      {"measurement": "binding signal", "setting": "[9]", "value": "1.06 fold enrichment (6-mer frequency, TF over GST control)"},
      {"measurement": "binding signal", "setting": "[10]", "value": "1.08 fold enrichment (6-mer frequency, TF over GST control)"}
    ]}
  ]
}
